# Hits are enriched below; roughly 21% of the tested compounds scored in any of these assays.
# D3 ag: qHTS of D3 Dopamine Receptor Agonist: qHTS; D(3) dopamine receptor (Homo sapiens), P35462; D3R DiscoveRx beta-arrestin cells, luminescence, 90 min; max activation, %; 410,000 compounds, 0.58% hits; in the data active means max activation above about 30%
#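 Agonist-mode cell screen: cells plated at 1500/well and incubated overnight at 37 °C, then exposed to library compounds for 90 min at 37 °C. Detection reagent was added for 30–60 min at room temperature, and luminescence was read.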
# ClpP mod: qHTS Assay for Activators of ClpP; ATP-dependent Clp protease proteolytic subunit (Bacillus subtilis (strain 168)), P80244; purified B. subtilis ClpP, FRET peptide cleavage, 20 min; Potency, µM (highest dose often 57.5 µM); 340,000 compounds, 1.9% hits; AID 651965, 2013; active means well fitted falling curve with a large enough effect; inconclusive means small, poorly fitted or top-dose-only effect; inactive means no such curve, though single readings can be large or run the other way; further: the source files actives as falling curves though it sought activators and does not explain the sign; nearly all actives have a fitted effect of over 65% in size
# Target sequence (P80244 whole entry, looked up): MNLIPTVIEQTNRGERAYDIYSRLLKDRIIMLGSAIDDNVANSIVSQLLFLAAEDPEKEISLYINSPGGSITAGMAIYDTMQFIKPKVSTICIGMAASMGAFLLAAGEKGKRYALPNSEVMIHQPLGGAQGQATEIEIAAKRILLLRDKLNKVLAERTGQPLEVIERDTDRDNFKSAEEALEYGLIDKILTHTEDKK
#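 FRET quenching reversal measured ClpP activation: 10 microg/mL B. subtilis ClpP at pH 8 with the FRET-FV decapeptide, read at 430 nm after 320 nm excitation. The 20-min minus 0-min signal was scaled between DMSO/no-enzyme wells and ADEP (5.8 microM final).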
# TDP1 cell CPT: qHTS for Inhibitors of human tyrosyl-DNA phosphodiesterase 1 (TDP1): qHTS in cells in presence of CPT. chicken DT40 Tdp1-/-;hTDP1 cells + 20 nM CPT, ATP luminescence, 48 h. Potency, µM (highest dose often 46.2 µM), actives largely listed as inhibitors. 420,000 compounds, 12% hits. AID 686979, 2013; further: nearly all actives have a fitted effect of over 55% in size
#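 Cell growth measured by CellTiter-Glo luminescence after a minimum 48 h, 37 C compound exposure with 20 nM CPT in Tdp1-knockout DT40 cells stably expressing hTDP1, seeded 400/well; qHTS titration format.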
# IL-1B inflam inh: qHTS for Inhibitors of Inflammasome Signaling: IL-1-beta AlphaLISA Primary Screen; THP-1 LPS/ATP IL-1B secretion, AlphaLISA, 16 h; hits give low values; activity change, % at 57.5 µM; 360,000 compounds, 4.7% hits; AID 743279, 2014; in the data active means activity change below about -50%; inconclusive means mostly about -30% to -49%
#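 Secreted IL-1B measured by AlphaLISA bead assay after 16 h compound exposure of THP-1 cells; compounds (final up to 57.5 uM) added 1 h before LPS (250 ng/mL) and ATP (1.25 mM) stimulation; lower signal means less secretion.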
# TDP1 cell noCPT: qHTS for Inhibitors of human tyrosyl-DNA phosphodiesterase 1 (TDP1): qHTS in cells in absence of CPT. DT40 Tdp1-/- hTDP1 cells, no CPT, ATP luminescence, 48 h. Potency, µM (titrated, usually from 46.2 µM), hits mostly inhibitors. 420,000 compounds, 15% hits; further: nearly all actives have a fitted effect of over 55% in size
#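 No-CPT arm: Tdp1-/-;hTDP1 DT40 cells (400/well) plus compounds, incubated ≥48 hr at 37 °C. Readout CellTiter-Glo luminescence.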
# DRD3 antagonist: qHTS of D3 Dopamine Receptor Antagonist: qHTS; D(3) dopamine receptor (Homo sapiens), P35462; D3R cells, DiscoveRx beta-arrestin luminescence, antagonist mode; hits give low values; max response, negative = inhibition, %; 360,000 compounds, 2.5% hits; in the data active means max response below about -50%; inconclusive means no clear call, values can overlap the other calls
#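 Cells expressing the human receptor were seeded at 1500 cells/well, incubated overnight at 37 degrees C in 5% CO2, then exposed to library compounds with dopamine controls for 90 minutes at 37 degrees C before luminescent detection.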
# A number is an active result; i = inactive; ? = inconclusive; nt = no result shown; [ ] = another dose, or the depositor's remark. Unless noted, the call rests on the fitted dose curve; in most records, active means well fitted inhibition curve with a large enough effect; inconclusive means small, poorly fitted or top-dose-only effect; inactive means flat fitted curve, though single readings scatter.
SMILES,D3 ag,ClpP mod,TDP1 cell CPT,IL-1B inflam inh,TDP1 cell noCPT,DRD3 antagonist
CCC(c1nnnn1C(C)(C)CC)N(CCCO)Cc1cc2cc(C)cc(C)c2[nH]c1=O (stereo not drawn),i,i,?,?,21µM,i
CCOC(=O)c1c(C)sc(-c2c(-c3ccccc3)[nH]c3[nH]c(=O)[nH]c(=O)c23)c1O,i,i,i,nt,i,nt
O=C(CC12CC3CC(CC(C3)C1)C2)NCC(=O)OCc1cc(=O)oc2ccc3ccccc3c12,i,nt,?,i,18.4µM,i
Cc1cc(-c2ccc(C(C)C)c(S(=O)(=O)NCCN3CCC(C)CC3)c2)on1,i,i,?,i,?,i
COc1ccc(CNC(=O)C2CCN(S(=O)(=O)c3ccc4c(c3)CC(C)N4C(C)=O)CC2)cc1 (stereo not drawn),i,i,i,-76,i,i
O=C(CSC1=Nc2ccccc2C2CC=NN12)Nc1ccc2c(c1)OCO2 (stereo not drawn),i,i,7.31µM,?,23.1µM,-50.2
COc1ccc(C(=O)CC(=O)C(=O)Nc2cccc([N+](=O)[O-])c2C)cc1,i,nt,21µM,i,16µM,i
CN(Cc1ccccc1)C(=O)C1CCN(S(=O)(=O)c2ccc3nc4c(c(C(=O)O)c3c2)CCCC4)CC1,i,i,i,i,i,i
COc1ccccc1NC(=O)c1ccc(-c2nc(COc3ccc(C)cc3)c(C)o2)cc1,i,?,20.6µM,nt,18.4µM,nt
COc1ccc(C(=O)NCc2nnc(SCC(=O)NC3CCCC3)o2)cc1,i,i,i,i,i,i
COc1cccc(/C(C)=N/NS(=O)(=O)c2ccc(Cl)cc2)c1,i,nt,i,i,i,i
C/C(=N\O)C(=O)C(CN1CCCCC1)CN1CCCCC1,i,i,2.91µM,i,2.59µM,i
CC(C)C(=O)N1CCN(c2ccccc2NC(=S)NC(=O)/C=C/c2ccco2)CC1,i,nt,?,i,?,i
N#C/C(=C(/O)c1ccco1)c1nc2ccccc2[nH]1,i,nt,i,i,i,i
COc1ccc(N(CC(=O)NC2CC3CCC2C3)S(=O)(=O)c2ccccc2)cc1Cl (stereo not drawn),i,i,?,i,?,i
CCOC(=O)C1(CCCc2ccccc2)CCN(C(=O)CCC2=NNC(=O)CC2)CC1,i,i,i,i,i,i
COC(=O)c1cccc(C(=O)Nc2ccc(F)cc2)n1,i,i,i,i,i,-62.1
Cc1noc(C)c1COc1ccc(C(=O)Nc2ncccc2O)cc1,i,i,?,i,?,i
c1ccc2c(N3CCCCCC3)nc(-c3ccncc3)nc2c1,i,i,?,?,23µM,i
COc1ccc(OCC2NCCc3cc(OC)c(OC)cc32)cc1 (stereo not drawn),i,i,?,i,?,i
Cc1cc(C)cc(S(=O)(=O)Nc2cccc(-c3ccc(N4CCOCC4)nn3)c2)c1,i,i,?,nt,i,nt
COC(=O)c1c(NC(=O)CSc2ncnc3ccccc23)sc(C)c1C,i,nt,18.4µM,i,23.1µM,i
CC(c1ccccc1)n1cc2c(c1-c1ccccc1Br)c(=O)n(C)c(=O)n2C (stereo not drawn),i,?,16µM,nt,18µM,nt
O=C(O)CCn1cc(/C=C\C(=O)c2ccc(Cl)cc2)c(-c2cccc(Br)c2)n1,i,i,?,-93,18µM,i
CC(C)(C)CC(C)(C)NC(=S)NC1CCN(Cc2ccccc2)CC1,i,i,5.2µM,-104,4.6µM,?
COc1cccc(C(=O)Nc2ccc(NC(=O)c3ccco3)nc2)c1,i,i,i,i,?,i
CC1CCc2c(sc(NC(=O)c3c([N+](=O)[O-])cnn3C)c2C(N)=O)C1 (stereo not drawn),i,i,i,i,?,i
CSc1ccc(Cn2c(C)c(C(=O)NCc3cccc(C(F)(F)F)c3)sc2=O)cc1,i,i,?,i,?,i
Cc1ccc(NC(=O)C[n+]2cc(-c3ccccc3)n3c2CCC3)cc1,i,i,i,i,?,-111

# Screening results: PubChem, National Center for Advancing Translational Sciences (NCATS)
